{"source": "PubChem BioAssay (NCATS)", "key": {"[1]": {"test": "Cellular viability qHTS for adrenocortical cancer (ACC) cell line SW-13 (AID 1963989); note: nearly all actives have a fitted effect of over 65% in size;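 for activity (max response): cells grown in serum-free medium with ITS supplement; % is set by controls: 0 for no effect and ±100 for the full control effect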", "details": "SW-13 ACC cells viability, CellTiter-Glo, 48 h; activity (max response): hits give low values", "method_in_brief": "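Here, serum-free SW-13 cultures were dosed up to 46 uM. Following 48 h, ATP-dependent luminescence (CellTiter-Glo) reported viable cells, and logistic modeling produced IC50 values.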"}, "[2]": {"test": "Cellular viability qHTS for adrenocortical cancer (ACC) cell line NCI-H295R (AID 1963990); note: nearly all actives have a fitted effect of over 60% in size", "details": "CellTiter-Glo ATP luminescence, 48 h; series mostly up to 46.1 µM", "method_in_brief": "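Viability of NCI-H295R after 48 h of treatment (final up to 46 uM) measured through cellular ATP luminescence.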"}}, "note": "Records with an inconclusive call do not appear. Activity calls are given as the source filed them. Calls come from the whole dose curve; as a rule, active = well fitted cell-killing curve with a large enough effect; inconclusive = small, poorly fitted or top-dose-only effect; inactive = flat fitted curve, though single readings scatter. Potency is the fitted concentration of half-maximal effect."}
{"smiles": "CC1Oc2cc(cnc2N)-c2c(nn(C)c2C#N)CN(C)C(=O)c2ccc(F)cc21", "note": "(configuration not stated)", "values": [{"measurement": "activity (max response)", "setting": "[1]", "value": "-20% (inactive)"}, {"measurement": "Potency", "setting": "[2]", "value": "20 µM (active)"}]}
{"smiles": "COCCNCc1ccc(-c2cc3nccc(Oc4ccc(NC(=O)C5(C(=O)Nc6ccc(F)cc6)CC5)cc4F)c3s2)nc1", "values": [{"measurement": "Potency", "setting": "[1]", "value": "3.55 µM (active)"}, {"measurement": "Potency", "setting": "[2]", "value": "3.16 µM (active)"}]}
{"smiles": "CCc1oc2ccccc2c1C(=O)c1cc(I)c(O)c(I)c1", "values": [{"measurement": "Potency", "setting": "[1]", "value": "5.8 µM (active)"}, {"measurement": "Potency", "setting": "[2]", "value": "6.51 µM (active)"}]}
{"smiles": "O=C(Nc1cccnc1)c1cc(-c2ccnc(F)c2)ccc1OCc1ccccc1", "values": [{"measurement": "activity (max response)", "setting": "[1]", "value": "13.4% (inactive)"}, {"measurement": "Potency", "setting": "[2]", "value": "inactive"}]}
{"smiles": "Cc1ncc([N+](=O)[O-])n1CC(O)CCl", "note": "(configuration not stated)", "values": [{"measurement": "activity (max response)", "setting": "[1]", "value": "-4.94% (inactive)"}, {"measurement": "Potency", "setting": "[2]", "value": "inactive"}]}
{"smiles": "c1ccc2c(c1)CCc1ccccc1N2", "values": [{"measurement": "activity (max response)", "setting": "[1]", "value": "-6.25% (inactive)"}, {"measurement": "Potency", "setting": "[2]", "value": "inactive"}]}
